Source: PubChem BioAssay AID1159580 (chemical genetic matrix, 2015)
The whole screen tested about 5,500 compounds, of which about 2,000 (36%) were called active. Roughly 18% stayed inconclusive and do not appear here. Rule as the data show it: active = normalized growth mostly below about 0.91 (no sharp cut-off); inconclusive = no clear call, values can overlap the other calls; inactive = mostly above about 0.92. The list shows a part of the results.

Assay: chemical genetic growth profiling, strain panel (AID 1159580);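 also: tested at 20 µM; growth read once vehicle control cultures reached saturation at 30 °C; 1 = growth at the plate median or of vehicle wells; lower values mean less growth of the strain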
Conditions: S. cerevisiae deletion strains, growth OD

Measured: normalized growth

COc1ccccc1OCC(O)CN1CCN(CC(=O)Nc2c(C)cccc2C)CC1 (configuration not stated)
inactive: locus YAL013W, strain DEP1, stronger effect = lower value 0.996 | locus YAL021C, strain ccr4, stronger effect = lower value 0.991 | locus YAL026C, strain drs2, stronger effect = lower value 1.03 | locus YAL030W, strain snc1, stronger effect = lower value 1.01 | locus YAL040C, strain CLN3, stronger effect = lower value 1 | locus YBL061C, strain skt5, stronger effect = lower value 1.02 | locus YBR009C, strain hhf1, stronger effect = lower value 0.986 | locus YBR023C, strain chs3, stronger effect = lower value 1.03 | locus YBR171W, strain sec66, stronger effect = lower value 1.02 | locus YBR231C, strain swc5, stronger effect = lower value 0.991 | locus YBR279W, strain paf1, stronger effect = lower value 1.02 | locus YCL011C, strain gbp2, stronger effect = lower value 1.01 | locus YCL016C, strain dcc1, stronger effect = lower value 1.04 | locus YCL061C, strain MRC1 (second series), stronger effect = lower value 1 | locus YCL061C, strain MRC1, stronger effect = lower value 0.993 | locus YCL069W, strain vba3, stronger effect = lower value 1.02 | locus YCR088W, strain abp1, stronger effect = lower value 1.02 | locus YDL005C, strain med2, stronger effect = lower value 1 | locus YDL040C, strain nat1, stronger effect = lower value 1 | locus YDR001C, strain nth1, stronger effect = lower value 1 | locus YDR069C, strain doa4, stronger effect = lower value 0.991 | locus YDR137W, strain rgp1, stronger effect = lower value 1.06 | locus YDR159W, strain sac3, stronger effect = lower value 0.912 | locus YDR195W, strain ref2 0.993 | locus YDR297W, strain sur2, stronger effect = lower value 1 | locus YDR334W, strain swr1, stronger effect = lower value 1 | locus YDR335W, strain msn5, stronger effect = lower value 1.01 | locus YDR363W, strain ESC2, stronger effect = lower value 0.998 | locus YDR392W, strain spt3, stronger effect = lower value 0.942 | locus YEL003W, strain gim4, stronger effect = lower value 0.976 | locus YEL037C, strain rad23, stronger effect = lower value 1.01 | locus YEL061C, strain CIN8 (second series), stronger effect = lower value 0.997 | locus YER002W, strain NOP16, stronger effect = lower value 0.993 | locus YER015W, strain faa2, stronger effect = lower value 1.01 | locus YER016W, strain bim1, stronger effect = lower value 1.03 | locus YER111C, strain swi4, stronger effect = lower value 1.02 | locus YER155C, strain BEM2 (second series), stronger effect = lower value 0.957 | locus YFR010W, strain ubp6, stronger effect = lower value 0.97 | locus YGL167C, strain pmr1, stronger effect = lower value 0.989 | locus YGL173C, strain kem1, stronger effect = lower value 0.987 | locus YGL227W, strain vid30, stronger effect = lower value 1.02 | locus YGL240W, strain doc1, stronger effect = lower value 0.987 | locus YGL253W, strain hxk2, stronger effect = lower value 1.06 | locus YHR013C, strain ard1, stronger effect = lower value 1.03 | locus YHR027C, strain rpn1, stronger effect = lower value 0.988 | locus YHR030C, strain SLT2, stronger effect = lower value 1.06 | locus YHR079C, strain IRE1, stronger effect = lower value 1.05 | locus YHR142W, strain chs7, stronger effect = lower value 1.02 | locus YJL092W, strain hpr5, stronger effect = lower value 1 | locus YJL095W, strain BCK1 (second series), stronger effect = lower value 1.02 | locus YJL095W, strain BCK1, stronger effect = lower value 1.02 | locus YJL115W, strain asf1, stronger effect = lower value 1 | locus YJL129C, strain trk1, stronger effect = lower value 1.03 | locus YJL154C, strain vps35, stronger effect = lower value 1 | locus YJL164C, strain tpk1, stronger effect = lower value 0.979 | locus YJL166W, strain qcr8, stronger effect = lower value 0.997 | locus YJR066W, strain TOR1, stronger effect = lower value 0.977 | locus YJR075W, strain HOC1, stronger effect = lower value 1 | locus YKL160W, strain elf1, stronger effect = lower value 1.01 | locus YKR026C, strain gcn3, stronger effect = lower value 1 | locus YKR091W, strain srl3, stronger effect = lower value 1 | locus YLL001W, strain dnm1, stronger effect = lower value 0.964 | locus YLL026W, stronger effect = lower value 1.01 | locus YLL041C, strain sdh2, stronger effect = lower value 1.02 | locus YLR027C, strain aat2, stronger effect = lower value 1 | locus YLR113W, strain HOG1, stronger effect = lower value 0.982 | locus YLR221C, strain rsa3, stronger effect = lower value 0.972 | locus YLR258W, strain gsy2, stronger effect = lower value 1.03 | locus YLR262C, strain YPT6 (second series), stronger effect = lower value 1.02 | locus YLR320W, strain mms22, stronger effect = lower value 0.937 | locus YLR342W, strain FKS1, stronger effect = lower value 1.02 | locus YLR357W, strain rsc2, stronger effect = lower value 0.99 | locus YLR370C, strain arc18, stronger effect = lower value 1.01 | locus YLR384C, strain iki3, stronger effect = lower value 0.997 | locus YML120C, strain ndi1, stronger effect = lower value 0.976 | locus YMR058W, strain fet3, stronger effect = lower value 1.01 | locus YMR125W, strain sto1, stronger effect = lower value 1.01 | locus YMR129W, stronger effect = lower value 0.988 | locus YMR205C, strain PFK2, stronger effect = lower value 1 | locus YMR231W, strain pep5, stronger effect = lower value 1 | locus YMR307W, strain GAS1, stronger effect = lower value 1.02 | locus YNL071W, strain lat1, stronger effect = lower value 1 | locus YNL153C, strain GIM3, stronger effect = lower value 1.06 | locus YNL175C, strain NOP13, stronger effect = lower value 1.01 | locus YNL183C, strain NPR1, stronger effect = lower value 0.963 | locus YNL197C, strain WHI3, stronger effect = lower value 1.01 | locus YNL209W, strain ssb2, stronger effect = lower value 1.02 | locus YNL224C, strain SQS1, stronger effect = lower value 1.01 | locus YNL248C, strain rpa49, stronger effect = lower value 1.07 | locus YNL322C, strain KRE1 (second series), stronger effect = lower value 1.02 | locus YNR049C, strain mso1, stronger effect = lower value 1 | locus YOR001W, strain rrp6, stronger effect = lower value 0.924 | locus YOR070C, strain gyp1, stronger effect = lower value 1.01 | locus YOR080W, strain dia2, stronger effect = lower value 1.01 | locus YOR083W, strain WHI5 (second series), stronger effect = lower value 1.02 | locus YOR083W, strain WHI5, stronger effect = lower value 0.974 | locus YOR106W, strain vam3, stronger effect = lower value 1.04 | locus YOR231W, strain MKK1, stronger effect = lower value 1.01 | locus YOR265W, strain rbl2, stronger effect = lower value 0.98 | locus YOR270C, strain vph1, stronger effect = lower value 0.991 | locus YOR290C, strain snf2, stronger effect = lower value 1.06 | locus YPL051W, strain arl3, stronger effect = lower value 1.04 | locus YPL078C, strain atp4, stronger effect = lower value 1.07 | locus YPL106C, strain sse1, stronger effect = lower value 1.1 | locus YPL240C, strain hsp82, stronger effect = lower value 1 | locus YPL241C, strain CIN2, stronger effect = lower value 1.01 | locus YPL256C, strain CLN2, stronger effect = lower value 1.05
